Hit rate of the full screen: of about 5,500 compounds, about 2,000 (36%) were called active. Inconclusive results (about 18%) are left out. Cut-off read from the data, not from the text of the source: active = normalized growth mostly below about 0.91 (no sharp cut-off); inconclusive = no clear call, values can overlap the other calls; inactive = mostly above about 0.92. The list shows a part of the results.
Assay: chemical genetic growth profiling, strain panel (AID 1159580);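 note: tested at 20 µM; growth read once vehicle control cultures reached saturation at 30 °C; 1 = growth at the plate median or of vehicle wells; lower values mean less growth of the strain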
Conditions: growth OD

Measured: normalized growth

CCOc1cccc(C(=O)c2ccc(O)c(O)c2O)c1
active: S. cerevisiae deletion strains, locus YKR001C, strain vps1, stronger effect = lower value 0.811 | S. cerevisiae deletion strains, locus YLR027C, strain aat2, stronger effect = lower value 0.905 | S. cerevisiae deletion strains, locus YLR039C, strain RIC1, stronger effect = lower value 0.521 | S. cerevisiae deletion strains, locus YLR058C, strain SHM2, stronger effect = lower value 0.524 | S. cerevisiae deletion strains, locus YLR221C, strain rsa3, stronger effect = lower value 0.87 | S. cerevisiae deletion strains, locus YLR258W, strain gsy2, stronger effect = lower value 0.899 | S. cerevisiae deletion strains, locus YLR262C, strain YPT6 (second series), stronger effect = lower value 0.627 | S. cerevisiae deletion strains, locus YLR268W, strain sec22, stronger effect = lower value 0.72 | S. cerevisiae deletion strains, locus YLR320W, strain mms22, stronger effect = lower value 0.806 | S. cerevisiae deletion strains, locus YLR330W, strain CHS5, stronger effect = lower value 0.804 | S. cerevisiae deletion strains, locus YLR342W, strain FKS1 (second series), stronger effect = lower value 0.633 | S. cerevisiae deletion strains, locus YLR342W, strain FKS1, stronger effect = lower value 0.903 | S. cerevisiae deletion strains, locus YLR357W, strain rsc2, stronger effect = lower value 0.706 | S. cerevisiae deletion strains, locus YLR371W, strain rom2, stronger effect = lower value 0.737 | S. cerevisiae deletion strains, locus YLR418C, strain cdc73, stronger effect = lower value 0.563 | S. cerevisiae deletion strains, locus YML016C, strain PPZ1, stronger effect = lower value 0.71 | S. cerevisiae deletion strains, locus YML120C, strain ndi1, stronger effect = lower value 0.765 | S. cerevisiae deletion strains, locus YMR058W, strain fet3, stronger effect = lower value 0.283 | S. cerevisiae deletion strains, locus YMR205C, strain PFK2, stronger effect = lower value 0.74 | S. cerevisiae deletion strains, locus YMR223W, strain ubp8, stronger effect = lower value 0.844 | S. cerevisiae deletion strains, locus YMR231W, strain pep5, stronger effect = lower value 0.826 | S. cerevisiae deletion strains, locus YMR263W, strain SAP30, stronger effect = lower value 0.854 | S. cerevisiae deletion strains, locus YNL067W, strain RPL9B, stronger effect = lower value 0.841 | S. cerevisiae deletion strains, locus YNL071W, strain lat1, stronger effect = lower value 0.889 | S. cerevisiae deletion strains, locus YNL153C, strain GIM3, stronger effect = lower value 0.747 | S. cerevisiae deletion strains, locus YNL209W, strain ssb2, stronger effect = lower value 0.752 | S. cerevisiae deletion strains, locus YNL233W, strain BNI4, stronger effect = lower value 0.781 | S. cerevisiae deletion strains, locus YNL271C, strain bni1, stronger effect = lower value 0.886 | S. cerevisiae deletion strains, locus YNR052C, strain pop2, stronger effect = lower value 0.739 | S. cerevisiae deletion strains, locus YOL006C, strain TOP1, stronger effect = lower value 0.398 | S. cerevisiae deletion strains, locus YOL147C, strain pex11, stronger effect = lower value 0.823 | S. cerevisiae deletion strains, locus YOR001W, strain rrp6, stronger effect = lower value 0.87 | S. cerevisiae deletion strains, locus YOR061W, strain CKA2, stronger effect = lower value 0.788 | S. cerevisiae deletion strains, locus YOR069W, strain VPS5, stronger effect = lower value 0.808 | S. cerevisiae deletion strains, locus YOR070C, strain gyp1, stronger effect = lower value 0.925 | S. cerevisiae deletion strains, locus YOR106W, strain vam3, stronger effect = lower value 0.639 | S. cerevisiae deletion strains, locus YOR144C, strain elg1, stronger effect = lower value 0.816 | S. cerevisiae deletion strains, locus YOR184W, strain ser1, stronger effect = lower value 0.812 | S. cerevisiae deletion strains, locus YOR265W, strain rbl2, stronger effect = lower value 0.923 | S. cerevisiae deletion strains, locus YOR270C, strain vph1, stronger effect = lower value 0.637 | S. cerevisiae deletion strains, locus YOR290C, strain snf2, stronger effect = lower value 0.64 | S. cerevisiae deletion strains, locus YPL051W, strain arl3, stronger effect = lower value 0.767 | S. cerevisiae deletion strains, locus YPL106C, strain sse1, stronger effect = lower value 0.823 | S. cerevisiae deletion strains, locus YPL241C, strain CIN2, stronger effect = lower value 0.926 | S. cerevisiae deletion strains, locus YPR167C, strain met16, stronger effect = lower value 0.84 | S. cerevisiae deletion strains, strain wtn01, stronger effect = lower value 0.799 | S. cerevisiae strains, strain wild type, stronger effect = lower value 0.635
inactive: S. cerevisiae deletion strains, locus YKL009W, strain mrt4, stronger effect = lower value 0.914 | S. cerevisiae deletion strains, locus YKL068W, stronger effect = lower value 0.972 | S. cerevisiae deletion strains, locus YKL085W, strain MDH1 (second series), stronger effect = lower value 0.955 | S. cerevisiae deletion strains, locus YKL085W, strain MDH1, stronger effect = lower value 0.955 | S. cerevisiae deletion strains, locus YKL160W, strain elf1, stronger effect = lower value 0.93 | S. cerevisiae deletion strains, locus YKR026C, strain gcn3, stronger effect = lower value 0.956 | S. cerevisiae deletion strains, locus YKR091W, strain srl3, stronger effect = lower value 0.966 | S. cerevisiae deletion strains, locus YLL001W, strain dnm1, stronger effect = lower value 0.945 | S. cerevisiae deletion strains, locus YLL026W, stronger effect = lower value 0.936 | S. cerevisiae deletion strains, locus YLL041C, strain sdh2, stronger effect = lower value 0.939 | S. cerevisiae deletion strains, locus YLR102C, strain apc9, stronger effect = lower value 0.996 | S. cerevisiae deletion strains, locus YLR113W, strain HOG1, stronger effect = lower value 1.05 | S. cerevisiae deletion strains, locus YLR370C, strain arc18, stronger effect = lower value 0.939 | S. cerevisiae deletion strains, locus YLR384C, strain iki3, stronger effect = lower value 0.938 | S. cerevisiae deletion strains, locus YML032C, strain rad52, stronger effect = lower value 0.942 | S. cerevisiae deletion strains, locus YML124C, strain tub3, stronger effect = lower value 0.948 | S. cerevisiae deletion strains, locus YMR078C, strain ctf18, stronger effect = lower value 0.966 | S. cerevisiae deletion strains, locus YMR125W, strain sto1, stronger effect = lower value 0.976 | S. cerevisiae deletion strains, locus YMR129W, stronger effect = lower value 0.95 | S. cerevisiae deletion strains, locus YMR307W, strain GAS1, stronger effect = lower value 0.698 | S. cerevisiae deletion strains, locus YNL183C, strain NPR1, stronger effect = lower value 0.98 | S. cerevisiae deletion strains, locus YNL248C, strain rpa49, stronger effect = lower value 0.95 | S. cerevisiae deletion strains, locus YNL250W, strain rad50, stronger effect = lower value 0.937 | S. cerevisiae deletion strains, locus YNL298W, strain CLA4, stronger effect = lower value 0.931 | S. cerevisiae deletion strains, locus YNL307C, strain MCK1, stronger effect = lower value 0.907 | S. cerevisiae deletion strains, locus YNL322C, strain KRE1 (second series), stronger effect = lower value 0.965 | S. cerevisiae deletion strains, locus YNR049C, strain mso1, stronger effect = lower value 0.961 | S. cerevisiae deletion strains, locus YOL012C, strain htz1 0.288 | S. cerevisiae deletion strains, locus YOR080W, strain dia2, stronger effect = lower value 0.961 | S. cerevisiae deletion strains, locus YOR083W, strain WHI5, stronger effect = lower value 0.894 | S. cerevisiae deletion strains, locus YOR136W, strain idh2, stronger effect = lower value 0.93 | S. cerevisiae deletion strains, locus YOR231W, strain MKK1, stronger effect = lower value 1 | S. cerevisiae deletion strains, locus YOR316C, strain cot1, stronger effect = lower value 0.962 | S. cerevisiae deletion strains, locus YPL078C, strain atp4, stronger effect = lower value 0.931 | S. cerevisiae deletion strains, locus YPL240C, strain hsp82, stronger effect = lower value 0.954 | S. cerevisiae deletion strains, locus YPL256C, strain CLN2, stronger effect = lower value 1.07 | S. cerevisiae deletion strains, locus YPR119W, strain clb2, stronger effect = lower value 0.982 | S. cerevisiae deletion strains, locus YPR141C, strain kar3, stronger effect = lower value 0.963 | S. cerevisiae deletion strains, locus YPR163C, strain tif3, stronger effect = lower value 0.936

From PubChem BioAssay AID1159580 (chemical genetic matrix, 2015)
